# Bioassay records: PubChem BioAssay, National Center for Advancing Translational Sciences (NCATS)
# An excerpt weighted towards active compounds, which were near 10% of everything screened.
# HPGD block: inhibitors of human 15-hydroxyprostaglandin dehydrogenase (HPGD); purified HPGD, NADH fluorescence kinetic, PGE2 substrate; Potency, µM, without a hit: at the top dose activity change, negative = inhibition, usual class: inhibitors; hit rate 4.3% among 150,000; AID 894; active means well fitted inhibition curve with a large enough effect, not every such curve was filed as active; inconclusive means small, poorly fitted or top-dose-only effect, or another doubt; inactive means no such curve, though single readings can be large or run the other way; further: potency means the concentration at half of the fitted maximal effect
# Target sequence (P15428 whole entry, looked up): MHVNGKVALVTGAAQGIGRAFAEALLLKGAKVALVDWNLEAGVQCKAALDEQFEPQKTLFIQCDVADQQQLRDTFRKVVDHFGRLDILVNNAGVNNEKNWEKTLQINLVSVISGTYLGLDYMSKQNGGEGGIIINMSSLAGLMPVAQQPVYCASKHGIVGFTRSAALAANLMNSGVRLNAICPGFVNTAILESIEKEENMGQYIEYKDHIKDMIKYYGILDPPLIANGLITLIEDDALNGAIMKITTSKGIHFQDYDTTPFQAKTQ
#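 20 nM HPGD preincubated 15 min at room temperature with compound in 50 mM Tris-HCl pH 8, 0.01% Tween 20. Started with 1 mM NAD+ and 30 uM prostaglandin E2; NADH fluorescence (360/450 nm) read 5 times over 30-s intervals, last minus first.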
# GLA inh pH 4.5: blocks human alpha-galactosidase A at pH 4.5 | P06280 | purified enzyme, 4-MU-alpha-Gal fluorescence, pH 4.5 | activity change, negative = inhibition, % at 105 µM | 230,000 tested, under 10 active | AID 1467;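 further: 0% = full activity with enzyme and -100% = basal without enzyme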
# ALDH1A1 inh: ALDH1A1 (human) enzyme inhibition; Purified ALDH1A1, NADH fluorescence, propionaldehyde substrate; Potency, µM (titrated, usually from 75.3 µM), without a hit: at the highest dose activity, negative = inhibition, usual class: inhibitors; hit rate 7.3% among 220,000; active means well fitted inhibition curve with a large enough effect, not every such curve was filed as active; inconclusive means small, poorly fitted or top-dose-only effect, or another doubt; inactive means no such curve, though single readings can be large or run the other way;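 further: potency means the concentration at half of the fitted maximal effect; plate controls were no enzyme wells and a reference inhibitor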
# GLA spleen mod: inhibits or activates alpha-galactosidase in human spleen homogenate; P06280; human spleen homogenate, 4MU-alpha-Gal fluorescence, 40 min; Potency, µM (titrated, usually from 80 µM), for inactives: top-dose activity change, negative = inhibition, usual class: inhibitors; hit rate 0.008% among 240,000; AID 2107;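 further: potency means the concentration at half of the fitted maximal effect; 0% = enzyme with vehicle and -100% = no enzyme basal signal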
# Target sequence (P06280 32-429 limits assumed): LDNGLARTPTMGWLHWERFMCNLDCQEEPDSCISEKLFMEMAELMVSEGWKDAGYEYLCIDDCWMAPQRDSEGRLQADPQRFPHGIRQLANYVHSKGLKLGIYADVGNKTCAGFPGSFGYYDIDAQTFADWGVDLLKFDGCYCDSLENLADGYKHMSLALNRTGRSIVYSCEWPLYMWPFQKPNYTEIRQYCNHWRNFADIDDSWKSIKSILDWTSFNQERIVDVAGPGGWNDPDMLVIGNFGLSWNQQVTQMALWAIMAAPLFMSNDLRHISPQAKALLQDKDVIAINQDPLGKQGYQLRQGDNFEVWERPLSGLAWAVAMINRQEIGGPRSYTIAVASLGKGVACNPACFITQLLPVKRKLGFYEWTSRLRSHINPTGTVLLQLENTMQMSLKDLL
#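 qHTS titration in buffer at pH 5.0. Alpha-galactosidase activity in spleen homogenate was measured via 4-methylumbelliferone release from 1 mM fluorogenic substrate after 40 min at 37C and a pH 10 stop. AC50 came from Hill fits of control-normalized data.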
# 12-hLO inh: inhibitors of human 12-lipoxygenase (ALOX12) | P18054 | purified 12-hLO, xylenol orange hydroperoxide absorbance | Potency, µM (top dose mostly 57.1 µM), inactives show at the top dose activity change, negative = inhibition, most hits filed as inhibitors | hit rate 0.12% among 150,000 | AID 1452; further: potency means the concentration at half of the fitted maximal effect; nearly all actives have a fitted effect of over 55% in size
#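 Hydroperoxide output read as Fe(III)-xylenol orange absorbance, 573-to-405 nm ratio, after 30 min reaction with 40 uM arachidonic acid. Enzyme: 150 nM purified human 12hLO, 15 min compound preincubation; 25 mM Hepes pH 7.0, room temperature.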
# PNC assembly inh: perinucleolar compartment assembly inhibition; PC3M PTB-GFP, PNC prevalence imaging, 16 h; active compounds read low; activity change (PNC), negative = inhibition, % at 10 µM; hit rate 3.1% among 140,000;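 active means readout at or below -70, meaning at least 70% loss of cells showing the perinucleolar compartment, a nuclear body marking cancer cells; inconclusive means readout between -30 and a set limit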;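 further: plate controls were DMSO wells for no effect and camptothecin positive control wells for full effect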
#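 Read-out is percentage of cells bearing a perinucleolar compartment, from automated 20x imaging of fixed, Hoechst-stained PC3M PTB-GFP cells. Cells were seeded 4 h, then exposed 16 h to compound (23 nl of library stock) in duplicate plates.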
# * = called active by the depositor; ? = inconclusive; . = no result given; [ ] = remark or other dose. Unless noted, the call rests on the fitted dose curve; in most records, active means well fitted curve in the direction sought with a large enough effect; inconclusive means small, poorly fitted or top-dose-only effect, or another doubt; inactive means no such curve, though single readings can be large; an effect the other way counts as inactive or inconclusive. Unless noted, on the % scale 0 is the no-effect control and ±100 the full control effect.
SMILES,HPGD block,GLA inh pH 4.5,ALDH1A1 inh,GLA spleen mod,12-hLO inh,PNC assembly inh
COc1cccc(C2C(=O)c3ccccc3C2=O)c1,.,-6,0%,0%,.,.
COCCn1cnc2c(c1=O)c1nc3ccccc3nc1n2/N=C/c1ccco1,.,-8,.,11%,.,.
COc1ccc(C(C)=O)cc1CN1C(=O)NC2(CCCCCCC2)C1=O,.,-9[21.1 µM],6.3µM*,2%,.,.
O=[N+]([O-])c1ccc2c(N=Nc3ccc4ccccc4c3O)c(O)cc(S(=O)(=O)O)c2c1,2.8µM*,.,-11%[13.5 µM],.,?,.
Cc1ccc(N2C(=O)CC(Sc3nc4ccccc4o3)C2=O)cc1Cl (stereo not drawn),?,-10,1.4µM*,-3%,-9%,39
Cc1[nH]c2ccccc2c1C(=O)CSc1nc2ccccc2c(=O)n1-c1ccccc1F,.,-17,0.56µM*,2%,.,.
O=C1NC(c2ccccc2)C(C(=O)c2cccs2)=C1O (stereo not drawn),-3%,0,-11%,-3%,-3%,-107*
O=C1CC(NN2CCCCC2)C(=O)N1c1ccccc1 (stereo not drawn),.,7,?,0%,.,.
Cn1c(C(=O)N2CCCCCC2)cc2c(=O)n(C)c3ccccc3c21,2.8µM*,9,?,5%,2%,?
CC1(C)CC(=O)C2=C(C1)OC1=C(C(=O)CC(C)(C)C1)C2c1ccc(O)c([N+](=O)[O-])c1,.,-2[21.1 µM],-7%,-5%,.,.
CC(=O)N1c2ccccc2C(C)CC12CCCCC2 (stereo not drawn),-5%,5,-2%,8%,13%,-83*
Cc1ccc(-c2csc3ncnc(N4CCN(C(=O)c5ccccc5)CC4)c23)cc1,-15%,-6,13µM*,1%,-10%,?
COc1ccc(NC(=O)c2cccc(Oc3ccc([N+](=O)[O-])cc3Cl)c2)cc1,-4%,-13,?,8%,0%,-2
COC(=O)C(N)Cc1ccc(OC)c([N+](=O)[O-])c1 (stereo not drawn),.,-3,?,-2%,.,.
Cc1ccc(C)c(S(=O)(=O)N=Nc2c(O)[nH]c3ccccc23)c1,.,6,10µM*,-7%,.,.
CN(C)CC(CN(C)C)c1ccccn1,-7%,.,-2%[13.5 µM],.,3%[11.4 µM],.
O=C(Nc1ccc(Cl)cn1)c1ccc(COc2ccccc2Br)o1,.,-9,-12%,4%,.,.
CCOC(=O)c1cccc(NC(=O)CSc2nnnn2C)c1,0%,-10,11%,3%,-2%,?
COc1ccc(OC)c(NC(=O)CSc2nnc(-c3ccco3)n2-c2ccc(C(=O)O)cc2)c1,?,2,25µM*,4%,-22%,?
Cc1cc(C(=O)N2CCCCCC2)cs1,0.45µM*,0,-5%,-10%,0%,-124*
COc1ccc(CCNC(=O)/C=C/C(=O)O)cc1OC,.,8,25µM*,1%,.,.
COc1ccc2c(c1)C(c1ccc3c(c1)OCO3)CC(=O)O2 (stereo not drawn),-8%,-3,-3%,9%[119 µM],-4%[0.00818 µM],.
Cc1cccc(N/N=C/c2ccccc2O)c1,?,8,25µM*,-5%,-28%,12
CCOCCn1c(COc2ccccc2)nc2ccccc21,-9%,-4,1%,-3%,-5%,5
CCOC(=O)N1CCN(/[N+]([O-])=N/Oc2ccc([N+](=O)[O-])cc2[N+](=O)[O-])CC1,.,.,.,-15%,.,.
SMILES,HPGD block,GLA inh pH 4.5,ALDH1A1 inh,GLA spleen mod,12-hLO inh,PNC assembly inh
Cc1nc(Nc2c(Cl)cccc2Cl)sc1C(=O)Nc1ccccc1,-2%,-3,14µM*,-11%,-5%,34
O=c1c2sccc2nc(SCc2ccc([N+](=O)[O-])cc2)n1Cc1ccccn1,-5%,-7,2%,-2%,-1%,-84*
Cc1nn(C2CCS(=O)(=O)C2)c(Cl)c1/C=C/C(=O)OCC(=O)Nc1ccccc1OC(F)F (stereo not drawn),-11%,9,7%,-2%,-3%,-19
O=C(N/N=C/c1ccc(N2CCOCC2)c([N+](=O)[O-])c1)c1ccc(F)cc1,-15%,7,5µM*,1%,5%,9
C[C@@H](N)CCCP(=O)(O)O,.,.,?,-6%,.,.
O=C(c1ccc(Cl)cc1)c1ccc(OCC(O)CN2CCOCC2)cc1 (stereo not drawn),-9%,-9,-1%,-4%,-10%,?
CC1(C#CC[N+]2(C)CCCCC2)CCC2C(O1)c1ccccc1OC2(C)C (stereo not drawn),.,-3,32µM*,-11%,.,.
COc1cccc(NC(=O)Cc2nnc(SCC(=O)c3ccccc3)n2C)c1,32µM*,0,8.9µM*,0%,-9%,230
COc1cc(OC)c(/C=N/NC(=O)c2ccc(Cn3nc([N+](=O)[O-])cc3C)cc2)c(OC)c1,.,3,?,4%,.,.
NNC(=O)c1nc[nH]c1C(=O)Nc1ccccn1,.,-2,22µM*,0%,.,.
O=C(COc1ccc(Cl)cc1)NCc1cn2cc(Cl)ccc2n1,.,-4,13%,3%,.,.
C[C@H](Oc1ccc(Oc2cnc3ccc(Cl)cc3n2)cc1)C(=O)O,-10%,.,-2%[13.5 µM],.,-14%[11.4 µM],.
COc1ccc(/C=C/C(=O)OCC(=O)NCC2CCCO2)cc1 (stereo not drawn),-22%,2,?,13%,1%,-82*
CC(NC(=O)/C=C/c1ccco1)c1nc2ccccc2n1Cc1cccc(Cl)c1 (stereo not drawn),2%,8,14µM*,-10%,0%,6
COc1ccc(C(=O)N2CC3(CC(c4ccc(Cl)cc4)=NO3)C[C@H]2C(=O)NCC(N)=O)cc1 (stereo partly drawn),-2%,1,8%,-10%,-10%,30
O=C(c1ccco1)N1CCn2cccc2C1c1ccccc1 (stereo not drawn),.,-1,1.3µM*,-20%,.,.
C/C(=N/NC(N)=S)c1ccc(Br)s1,.,-1,22µM*,4%,.,.
CCc1ccccc1NC(=S)N(CCOC)C(C)c1ccco1 (stereo not drawn),.,7,.,6%,.,.
CCC1=C2CC[C@H]3C(=O)NC(=O)[C@H]3[C@H]2[C@@]2(C)C(=NCCc3c[nH]c4ccccc34)OC(=O)N2C1=O,-5%,-2,-5%,4%,-1%,.
O=C(NCc1cccs1)C1CCN(c2ccc(S(=O)(=O)N3CCOCC3)cc2Cl)CC1,-21%,-8,0%,-7%,-6%,-124*
